In PubChem BioAssay AID1220 (Sanford-Burnham Center for Chemical Genomics, 2008):
Hit rate of the full screen: of about 190,000 compounds, about 1,300 (0.68%) were called active. The sample as a whole holds a higher share of actives than the screen did. Values without a mark were called inactive. Rule as the data show it: active = inhibition above about 50%; inactive = the rest.

target: Mannose-6-phosphate isomerase (Homo sapiens) (UniProt P34949); assay: human PMI inhibitors, high substrate, primary screen, biochemical, fluorescence intensity, high mannose 6-phosphate (AID 1220); conditions: recombinant PMI enzyme, coupled fluorescence intensity; at 20 µM; hits give high values
Sequence (P34949 whole entry, looked up): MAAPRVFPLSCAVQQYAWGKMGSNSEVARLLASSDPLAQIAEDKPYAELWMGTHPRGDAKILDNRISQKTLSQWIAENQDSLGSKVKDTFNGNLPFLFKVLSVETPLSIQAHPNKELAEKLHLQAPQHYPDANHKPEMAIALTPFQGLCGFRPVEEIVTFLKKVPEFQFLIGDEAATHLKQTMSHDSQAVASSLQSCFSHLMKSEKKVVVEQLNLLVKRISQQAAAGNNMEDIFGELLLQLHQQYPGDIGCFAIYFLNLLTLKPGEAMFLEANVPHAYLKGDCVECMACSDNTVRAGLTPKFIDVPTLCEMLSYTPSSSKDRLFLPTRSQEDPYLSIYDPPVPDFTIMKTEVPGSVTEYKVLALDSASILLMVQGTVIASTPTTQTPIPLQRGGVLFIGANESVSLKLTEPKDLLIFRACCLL

Compound | inhibition
COc1ccc(C=C(c2nc3ccccc3s2)c2nc3ccccc3s2)cc1O | 31.1%
CC(=O)NC(CCS(C)(=O)=O)C(=O)Nc1ccccc1C (stereo unspecified) | 3.2%
COc1ccc(N2C(N)=C(C#N)C(c3ccsc3)C3=C2CCCC3=O)c(OC)c1 (stereo unspecified) | 62% (active)
C=CCNC(=O)CN(c1ccccc1OCC)S(=O)(=O)c1ccc(C)cc1 | 9.1%
CC1(C)CC(=O)C(N=Nc2cc(Cl)c(Cl)c(Cl)c2)=C(O)C1 | -3.4%
COc1ccc(CN2CCN(Cc3ccc(C)cc3)C(CCO)C2)cc1OC (stereo unspecified) | -5.7%
Cc1ccc(C(=O)N/N=C/c2ccc(N3CCOCC3)cc2)c(C)c1 | -8%
O=C(c1ccccc1)c1c2c(cc3sc4ccccc4[n+]13)-c1cccc3cccc-2c13 | 51.7% (active)
COc1ccc(C(=O)N2CCN(Cc3cc(OC)c(O)c(OC)c3)CC2)cc1OC | 61.1% (active)
O=C(CCc1ccccc1)NNc1cc(N2CCCCC2)nc(N2CCCCC2)n1 | 53.4% (active)
Cn1cc(C2N3CC4(C)CN2CC(C)(C3)C4=O)c2ccccc21 (stereo unspecified) | 4.5%
Cc1ccc(S(=O)(=O)c2c(N)n(Cc3ccco3)c3nc4ccccc4nc23)cc1 | -3.1%
COCCn1c(C)cc(C(=O)COc2cccnc2[N+](=O)[O-])c1C | 59.4% (active)
O=C(c1ccc(C(F)(F)F)cc1)N1CCC(=O)N(C(COCc2ccccc2)Cc2ccccc2)CC1 (stereo unspecified) | -5.1%
CCOC(=O)N1CCN(Cc2ccccn2)CC1 | -7.5%
CCCC(=O)Nc1nc2ccc(OC)cc2s1 | 7.2%
CCOc1ccc(N=C2NN=C(c3cc(C)n(CC4CCCO4)c3C)CS2)cc1 (stereo unspecified) | -81.4%
Cc1ccccc1NC1=C/C(=N\S(=O)(=O)c2cccs2)c2ccccc2C1=O | 17.2%
Cc1cccc2cc(CN(CCCN(C)C)C(=S)NCCc3ccccc3)c(=O)[nH]c12 | -1.6%
S=C(NCc1ccc(Cl)c(Cl)c1)Nc1ccc2c(c1)OCO2 | 10.2%
CCc1ccc(NC(=O)c2c(C(=O)Nc3ccccc3)sc3nc(C)cc(=O)n23)cc1 | -2.4%
COc1cc(C(c2sc3nc(C)nn3c2O)N2CCc3ccccc3C2)cc(OC)c1OC (stereo unspecified) | 5.1%

Compound | inhibition
O=[N+]([O-])c1cc2oc3c(c2c(C=NCc2ccccc2)c1O)CCCC3 | 50.7% (active)
O=C1S/C(=C/c2ccc(N3CCOCC3)o2)C(=O)N1Cc1ccc(F)cc1 | 45.3%
O=C1OCC(CO)(CO)N=C1NNc1cc(Cl)ccc1Cl | -81.3%
CC(=O)C(=Nc1ccccc1Cl)NNc1ccc(Cl)cc1 | -52.8%
Cc1nn(-c2ccc(F)cc2F)c2c1-c1nc(N3CCCC3)ncc1CC2 | 38.1%
CCn1c(=O)c(C(=O)CN2CCN(S(=O)(=O)c3ccccc3)CC2)c(N)n(Cc2ccccc2)c1=O | 0.5%
COC(=O)C1=C(C)NC2=C(C(=O)CCC2)C1c1cn(Cc2ccc(Br)cc2)nc1-c1ccccc1 (stereo unspecified) | 13.4%
COc1ccc(NCc2cc3ccccc3[nH]c2=O)cc1 | 59.2% (active)
O=C(NC(=S)Nc1ccccc1N1CCOCC1)c1sc2ccccc2c1Cl | 7.5%
Cc1cccc2cn[nH]c12 | -8.9%
CCN(CC)c1ccc(/C=N/N(c2ccccc2)c2ccccc2)c(O)c1 | 30%
O=[N+]([O-])c1ccc(O)c(C=Nc2cccc3ncccc23)c1 | 52.5% (active)
CCn1c(=O)c(C(=O)NNS(=O)(=O)c2ccc(Cl)cc2)c(O)c2ccccc21 | -7.4%
N#C/C(=C\c1ccc(-c2ccc(F)cc2)o1)C(=O)Nc1nc(-c2cccs2)cs1 | 30.8%
c1ccc2c(-n3cnnn3)cccc2c1 | 1.3%
COc1ccc(CNC(=O)c2ccc(C(C)C)cc2)cc1 | 12.3%
O=C(c1ccncc1)N(c1ccc2oc3c(c2c1)CCCC3)S(=O)(=O)c1cccc([N+](=O)[O-])c1 | 6%
CC1=CC(C)(C)N(C(=O)CNC2CCCCC2)c2cc(C)ccc21 | 2.1%
CCCCNC(=S)Nc1ccccc1F | 59% (active)
COC(=O)/C=C(\C)NC(=O)c1ccc(F)cc1 | 12.4%
N#CC1=C2SCN(c3ccccc3)CN2C(=O)CC1c1c(Cl)cccc1Cl (stereo unspecified) | 23.8%
Nc1[nH]nc2nc(NCc3ccccc3)c3c(c12)CCN(Cc1ccccc1)C3 | 3.5%

Compound | inhibition
COc1ccc(Oc2coc3cc(OC(=O)/C=C/c4ccccc4)ccc3c2=O)cc1 | 6.5%
OCC(CO)(CO)N=Cc1cc(Br)ccc1O | 27%
CCN1CCCn2c1nc1c2c(=O)n(C)c(=O)n1C | -4.6%
Cc1ccc(-c2cc(C(=O)O)c3cc(Br)ccc3n2)o1 | -44.6%
Cc1nnc(SCC(=O)N2CCN(S(=O)(=O)c3ccccc3)CC2)n1Cc1ccccc1 | 57.8% (active)
CCSc1nc2ccc(OC)cc2cc1C#N | 14.3%
Cc1ccc(C2C(C#N)=C(N)Oc3c2c(=O)n(C)c(=O)n3C)cc1 (stereo unspecified) | -24.8%
CCN(c1ccccc1)S(=O)(=O)c1ccc2[nH]cc(C(=O)N3CCOCC3)c(=O)c2c1 | 8.3%
CCCCn1c(NCc2ccccc2NS(=O)(=O)c2ccc(C)cc2)nc2ccccc21 | 15.2%
CC1=CC(C)(C)Nc2ccc(OC(=O)CN3C(=O)c4ccccc4C3=O)cc21 | 26.2%
O=C(CCNc1cc(Cl)cc(Cl)c1)c1cccs1 | 7.8%
Cc1oc(/N=C/c2ccc(O)cc2O)c(C#N)c1C | 8.5%
Cc1ccc(S(=O)(=O)/N=C2\C(=O)c3ccccc3C([O-])=C2n2cc[n+](CCC(C)C)c2)cc1 | 50.4% (active)
CCOc1ccccc1-n1cnc2cc(C(=O)NCc3ccco3)ccc21 | -4.7%
CSc1nsc(/C=C/Nc2ccc(F)cc2F)c1C#N | 21.4%
COc1cc(Br)cc(C=Nc2cccc(C(F)(F)F)c2)c1O | 15.9%
COc1nnc(-c2ccc(N3CCCCC3)c(NC(C)=O)c2)c2ccccc12 | -9.2%
Cc1ccc(N2C(=O)C(O)(C(F)(F)F)C3=C2CC(C)(C)CC3=O)cc1C (stereo unspecified) | -10%
COc1ccc(C(C)C)cc1S(=O)(=O)N1CCN(c2ccccc2)CC1 | 6.8%
O=C(NC1C=CS(=O)(=O)C1)c1ccccc1 (stereo unspecified) | 5.8%
COc1cccc(CNC(=S)Nc2cc(C)cc(C)c2)c1 | 4.2%
Nc1ccc2c(c1)C/C(=C/c1ccco1)C2=O | -39.6%
